Columns and labels:
Assay type in all cases: functional
[1] = target: Solute carrier family 2, facilitated glucose transporter member 1 (Homo sapiens) (UniProt P11166); experiment: ST_JUDE_LEISH: Cytotoxicity at 2uM final concentration against transgenic Leishmania Mexicana promastigotes LmGLUT1 that are glucose transport deficient and complemented with the human glucose transporter GLUT1. Activity is measured by DNA content using SYBR green in vitro
[2] = target: Hexose transporter 1 (Plasmodium falciparum) (UniProt O97467); experiment: ST_JUDE_LEISH: Cytotoxicity at 2uM final concentration against transgenic Leishmania Mexicana promastigotes LmPfHT that are glucose transport deficient and complemented with the Plasmodium falciparum hexose transporter. Activity is measured by DNA content using SYBR green in vitro
[3] = target: Glucose transporter (Leishmania mexicana) (UniProt O61059); experiment: ST_JUDE_LEISH: Cytotoxicity at 2uM final concentration against transgenic Leishmania Mexicana promastigotes LmGT2 that are glucose transport deficient and complemented with the L. Mexicana glucose transporter 2. Activity is measured by DNA content using SYBR green in vitro

Sequence of Solute carrier family 2, facilitated glucose transporter member 1 (Homo sapiens) (P11166 whole entry): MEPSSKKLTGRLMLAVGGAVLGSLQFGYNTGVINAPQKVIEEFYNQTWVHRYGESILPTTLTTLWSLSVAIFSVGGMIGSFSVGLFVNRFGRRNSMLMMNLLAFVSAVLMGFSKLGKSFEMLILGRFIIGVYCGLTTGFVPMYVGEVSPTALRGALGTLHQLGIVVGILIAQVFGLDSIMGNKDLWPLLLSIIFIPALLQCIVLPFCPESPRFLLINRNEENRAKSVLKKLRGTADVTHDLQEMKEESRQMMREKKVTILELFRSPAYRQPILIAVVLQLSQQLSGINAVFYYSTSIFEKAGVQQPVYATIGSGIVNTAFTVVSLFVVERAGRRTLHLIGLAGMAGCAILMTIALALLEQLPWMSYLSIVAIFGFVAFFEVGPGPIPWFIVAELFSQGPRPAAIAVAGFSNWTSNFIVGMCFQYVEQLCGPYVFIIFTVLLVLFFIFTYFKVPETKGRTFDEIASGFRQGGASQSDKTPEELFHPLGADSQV

SMILES | inhibition [1] [%] | inhibition [2] [%] | inhibition [3] [%]
COc1ccc(CCN(C)CCCCNC(=O)c2ccc(NC(=O)c3ccc(Cl)cc3)cc2)c(OC)c1 | 1.64 | 2.15 | 2.45
CC(C)CNC(=O)c1cncc(-c2ccc(CNCCCc3ccccc3)cc2)c1 | 0.94 | -0.91 | -0.55
Cc1ccc(Nc2ccnc3cc(-c4nccs4)ccc23)cc1C(O)c1ccccc1 (centres undefined) | 3.59 | 2.96 | 3.72
CCOc1c(CNCCCNc2nc3ccccc3[nH]2)cc(I)cc1OC | 1.59 | 1.56 | 2.86
CCCCn1c(N)c(N(Cc2ccco2)C(=O)C=Cc2cc(OC)c3c(c2)OCCO3)c(O)nc1=O | 3.56 | 1.02 | 3.32
Cc1noc(-c2cccs2)c1C(=O)NCCc1cccc(Cl)c1 | 5.34 | 5.32 | 2.4
CC1(C)N=C(N)N=C(N)N1OCCCc1ccccc1 | 1.22 | 2.68 | 2.65
CCCOc1cccc(C(=O)N[C@@H](Cc2ccccc2)[C@H](O)CNCc2cccc(OC)c2)c1 | 0.22 | 0.92 | -3.25
Cc1cc(O)c(-c2cc(C(=O)Nc3cccnc3)[nH]n2)cc1C | 7.05 | 4.46 | 4.37
COc1ccccc1CCNc1nc(C)cc(NCCC(=O)NCCOc2ccccc2)n1 | 5.24 | 7.33 | 2.01
CC(C)NCc1ccc(-c2ccc(CN3CCCC(c4ccccc4)C3)cc2)c(C(=O)NC2Cc3ccccc3C2)c1 (centres undefined) | 16.8 | 17.4 | 11
CC(=O)N(C)c1cccc(CNc2cc(C)nc(Nc3ccc(C)cc3)n2)c1 | 4.41 | 4.95 | 0.91
COc1ccc2ncc(F)c(CCN3CC(O)C(CNCc4ccc5oc(=O)ccc5c4)C3)c2n1 (centres undefined) | 8.17 | 6.29 | 5.19
COc1ccc(NC(=O)[C@H](CC(C)C)Nc2ccnc(Nc3ccccc3)n2)cc1 | 0.79 | 2.71 | -0.96
CCc1c(CCNCCCCCCNCCc2ccc(OC)c(OC)c2CC)ccc(OC)c1OC | 8.52 | 7.29 | 6.3
Cc1cc(NCc2ccccc2)nc2cc(O)ccc12 | 8.52 | 13.2 | 7.14
c1cc(-c2ccc(CNC3CC3)cc2)cc(-c2nc3ccccc3[nH]2)c1 | 4.18 | 1.98 | 0.68

SMILES | inhibition [1] [%] | inhibition [2] [%] | inhibition [3] [%]
Clc1ccc2c(NCCc3ccccn3)ccnc2c1 | 6.58 | 6.15 | 6.87
C#CC[C@@H](NC(N)=O)C(=O)O | -0.51 | 1 | 0.41
CCOC(=O)CCCc1cc(NC2CCN(C)CC2)nc(Nc2ccc(OC)cc2)n1 | -0.13 | 0.24 | 1.72
FC(F)(F)c1ccc2[nH]c(-c3ccc(-c4cccc(CNCC5CCCO5)c4)s3)nc2c1 (centres undefined) | 0.73 | 2.27 | 2.21
O=C(c1ccc(F)cc1)N1CCOC(CCN2CCC(c3ccccc3)CC2)(c2ccc(Cl)c(Cl)c2)C1 (centres undefined) | 0.53 | 1.42 | 5.2
Cc1cc(N[C@@H](Cc2ccccc2)C(=O)NCc2cccc(F)c2)nc(NCCc2ccc(F)cc2)n1 | 4.47 | 2.55 | 1.36
NCCNc1ccnc2cc(Cl)ccc12 | 0.54 | 1.61 | 1.05
CC(C)[C@H](NC(=O)c1ccc(O)c(-c2ccc(Cl)c(Cl)c2)c1)C(=O)NCCN(C)C | 0.25 | 0.6 | 1.16
COc1ccc(-n2nc(C)cc2C(=O)NCc2ccc(-c3c(C)noc3C)cc2)cc1 | 2.56 | 2.4 | -0.58
c1ccc(-c2nnc(-c3ccccn3)nc2NC2CCCCC2)cc1 | 80 | 79.8 | 71.2
Cc1nc2ccc(-c3ccc(OC(F)(F)F)cc3)cc2c(O)c1C#N | -2.1 | 0.11 | -1.44
COc1cc2ccccc2cc1CNCCCCCCNCc1cc2ccccc2cc1OC | 5.18 | 6.05 | 5.15
COc1ccc(OCCCON2C(=N)N=C(N)NC2(C)C)cc1 | 5 | 1.09 | 1.17
O=[N+]([O-])c1ccc(-c2ccc(C=NNc3nc(Nc4ccccc4)nc(Nc4ccccc4)n3)o2)cc1 | 0.91 | -0.88 | -1.48
N#Cc1cccc(Nc2cc(C(F)(F)F)nc(Nc3ccccc3)n2)c1 | 15.4 | 11.3 | 6.45
CCCCc1cc(NCC)nc(Nc2cccc(OC)c2)n1 | 38.6 | 27 | 19.1

— ChEMBL document CHEMBL3433997, “St. Jude Leishmania screening dataset” (2016)
